From the supplement of paper PMC10849652
Of roughly 8,800 targets only a part is listed; those with a hit were picked by preference. About 0.5% of all pairs of compound and target were hits.

Tests used:
Assay in all cases: log2 fold change, soluble protein after heating vs DMSO (PISA); higher = thermal stabilisation; K562 lysate, 10 uM; active = over 0.2 and 3.5 SD of the protein, either way, in both replicates (recomputed)
lapatinib = compound: CS(=O)(=O)CCNCc1ccc(-c2ccc3ncnc(Nc4ccc(OCc5cccc(F)c5)c(Cl)c4)c3c2)o1 [lapatinib]
In short: (§1)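 To prepare the extract, K562 pellets were dounce-homogenised in PBS pH 7.4 with 1 mM MgCl2, giving crude material at 1 mg/mL protein. This was treated with 10 μM compound for 30 min, then heated in aliquots for 3 min over 48°C-58°C before pooling and addition of NP-40 to 0.5% at 4°C. Centrifugation at 21,000xg for 90 min left soluble protein in the supernatant, which TMTpro 16plex LC-MS/MS quantified with equalised channel sums. Results are log-two fold changes in thermal stability compared with solvent controls, from duplicates.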

pictilisib = compound: CS(=O)(=O)N1CCN(Cc2cc3nc(-c4cccc5[nH]ncc45)nc(N4CCOCC4)c3s2)CC1 [pictilisib]
In short: as §1

crizotinib = compound: C[C@@H](Oc1cc(-c2cnn(C3CCNCC3)c2)cnc1N)c1c(Cl)ccc(F)c1Cl [crizotinib]
In short: as §1

[1] = compound: C[C@H](C1=CC=C(C=C1)C(=O)NC2=C3C=CNC3=NC=C2)N
In short: as §1

duvelisib = compound: C[C@H](Nc1ncnc2nc[nH]c12)c1cc2cccc(Cl)c2c(=O)n1-c1ccccc1 [duvelisib]
In short: as §1

gandotinib = compound: Cc1cc(Nc2cc(CN3CCOCC3)c3nc(C)c(Cc4ccc(Cl)cc4F)n3n2)n[nH]1 [gandotinib]
In short: as §1

tozasertib = compound: Cc1cc(Nc2cc(N3CCN(C)CC3)nc(Sc3ccc(NC(=O)C4CC4)cc3)n2)n[nH]1 [tozasertib]
In short: as §1

doramapimod = compound: Cc1ccc(-n2nc(C(C)(C)C)cc2NC(=O)Nc2ccc(OCCN3CCOCC3)c3ccccc23)cc1 [doramapimod]
In short: as §1

bafetinib = compound: Cc1ccc(NC(=O)c2ccc(CN3CC[C@H](N(C)C)C3)c(C(F)(F)F)c2)cc1Nc1nccc(-c2cncnc2)n1 [bafetinib]
In short: as §1

[2] = compound: Cc1cccc(CC(=O)N2CCc3c2ccc(-c2cn(C)c4ncnc(N)c24)c3F)n1
In short: as §1

nilotinib = compound: Cc1cn(-c2cc(NC(=O)c3ccc(C)c(Nc4nccc(-c5cccnc5)n4)c3)cc(C(F)(F)F)c2)cn1 [nilotinib]
In short: as §1

[3] = compound: Cc1nc(Nc2n[nH]c3c2CN(C(=O)N[C@H](CN(C)C)c2ccccc2)C3(C)C)c2sccc2n1
In short: as §1

dasatinib = compound: Cc1nc(Nc2ncc(C(=O)Nc3c(C)cccc3Cl)s2)cc(N2CCN(CCO)CC2)n1 [dasatinib]
In short: as §1

[4] = compound: Cc1ncc(-c2ccnc(Nc3ccc(S(C)(=O)=O)cc3)n2)n1C(C)C
In short: as §1

[5] = compound: Cn1cc(-c2ccc3c(c2)CCN3C(=O)Cc2cccc(C(F)(F)F)c2)c2c(N)ncnc21
In short: as §1

quisinostat = compound: Cn1cc(CNCC2CCN(c3ncc(C(=O)NO)cn3)CC2)c2ccccc21 [quisinostat]
In short: as §1

tipifarnib = compound: Cn1cncc1[C@@](N)(c1ccc(Cl)cc1)c1ccc2c(c1)c(-c1cccc(Cl)c1)cc(=O)n2C [tipifarnib]
In short: as §1

[6] = compound: NC(=O)Nc1cc(-c2cccc(F)c2)sc1C(=O)N[C@H]1CCCNC1
In short: as §1

[7] = compound: NC(=O)c1cnc(N[C@@H]2CCCC[C@@H]2N)nc1Nc1cccc(-n2nccn2)c1
In short: as §1

[8] = compound: NC1(c2ccc(-c3nc4ccn5c(=O)[nH]nc5c4cc3-c3ccccc3)cc2)CCC1
In short: as §1

Measured: log2 fold change

UFM1 (UniProt P61960)
UniProt P61960, sequence (P61960 whole entry, looked up): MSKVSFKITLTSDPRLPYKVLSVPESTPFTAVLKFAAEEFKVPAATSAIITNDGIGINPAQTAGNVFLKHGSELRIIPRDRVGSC
active: [1] 0.566
inactive: lapatinib 0.134 | pictilisib 0.033 | crizotinib 0.191 | duvelisib 0.077 | gandotinib -0.36 | tozasertib -0.002 | doramapimod 0.022 | bafetinib 0.102 | [2] -0.319 | nilotinib 0.042 | [3] 0 | dasatinib -0.037 | [4] 0.107 | [5] -0.032 | quisinostat 0.321 | tipifarnib 0.088 | [6] -0.116 | [7] -0.063 | [8] 0.043

TOX4 (UniProt O94842)
UniProt O94842, sequence (O94842 whole entry, looked up): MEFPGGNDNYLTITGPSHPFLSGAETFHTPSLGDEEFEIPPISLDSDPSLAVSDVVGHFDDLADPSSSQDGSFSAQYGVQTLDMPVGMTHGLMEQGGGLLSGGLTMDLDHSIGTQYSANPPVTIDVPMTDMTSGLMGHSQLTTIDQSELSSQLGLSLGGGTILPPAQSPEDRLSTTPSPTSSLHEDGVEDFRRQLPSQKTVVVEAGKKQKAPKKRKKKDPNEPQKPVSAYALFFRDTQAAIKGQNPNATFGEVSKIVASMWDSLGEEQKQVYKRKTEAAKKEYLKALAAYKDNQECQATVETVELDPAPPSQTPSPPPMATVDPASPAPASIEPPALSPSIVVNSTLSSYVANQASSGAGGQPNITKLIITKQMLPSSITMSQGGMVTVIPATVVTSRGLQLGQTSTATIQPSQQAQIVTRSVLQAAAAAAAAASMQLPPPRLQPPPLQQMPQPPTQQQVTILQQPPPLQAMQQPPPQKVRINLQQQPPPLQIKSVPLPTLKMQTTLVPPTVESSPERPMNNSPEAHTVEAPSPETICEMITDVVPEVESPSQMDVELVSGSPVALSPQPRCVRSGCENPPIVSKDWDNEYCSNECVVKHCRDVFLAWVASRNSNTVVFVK
active: [1] -0.259 | gandotinib 0.231
inactive: lapatinib 0.058 | pictilisib 0.025 | crizotinib -0.068 | duvelisib 0.06 | tozasertib -0.094 | doramapimod 0.041 | bafetinib -0.043 | [2] 0.189 | nilotinib -0.056 | [3] -0.019 | dasatinib 0.001 | [4] 0.073 | [5] 0.009 | quisinostat -0.018 | tipifarnib -0.02 | [6] -0.017 | [7] 0.017 | [8] 0.034

TTC38 (UniProt Q5R3I4)
UniProt Q5R3I4, sequence (Q5R3I4 whole entry, looked up): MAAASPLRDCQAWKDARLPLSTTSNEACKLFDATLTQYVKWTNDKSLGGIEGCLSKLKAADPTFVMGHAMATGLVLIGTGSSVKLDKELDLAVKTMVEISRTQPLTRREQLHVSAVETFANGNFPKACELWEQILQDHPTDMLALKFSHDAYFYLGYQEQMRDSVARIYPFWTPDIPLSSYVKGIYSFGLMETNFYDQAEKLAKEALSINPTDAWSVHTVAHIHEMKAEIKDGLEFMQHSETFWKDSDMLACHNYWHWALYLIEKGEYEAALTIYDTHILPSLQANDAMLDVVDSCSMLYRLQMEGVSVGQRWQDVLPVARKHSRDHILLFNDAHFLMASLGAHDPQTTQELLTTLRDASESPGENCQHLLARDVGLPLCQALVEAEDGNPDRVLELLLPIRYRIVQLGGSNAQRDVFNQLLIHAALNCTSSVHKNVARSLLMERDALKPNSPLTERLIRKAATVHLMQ
inactive: lapatinib -0.034 | pictilisib -0.029 | crizotinib 0.031 | [1] 0.213 | duvelisib -0.022 | gandotinib -0.116 | tozasertib -0.011 | bafetinib 0.065 | [2] -0.186 | nilotinib 0.02 | [3] 0.016 | dasatinib 0.029 | [4] 0.059 | [5] -0.003 | tipifarnib 0.026 | [6] -0.036 | [7] 0.015 | [8] 0.029
active: doramapimod 0.301 | quisinostat 0.293

TRA2A (UniProt Q13595)
inactive: lapatinib -0.012 | pictilisib 0.032 | crizotinib -0.184 | [1] -0.048 | duvelisib -0.048 | gandotinib -0.011 | tozasertib 0.015 | doramapimod 0.086 | bafetinib 0.042 | [2] 0.053 | nilotinib 0.098 | [3] -0.041 | dasatinib -0.08 | [4] -0.124 | [5] 0.077 | quisinostat -0.213 | tipifarnib -0.114 | [6] -0.206 | [7] 0 | [8] -0.062

TRMT2A (UniProt Q8IZ69)
inactive: lapatinib -0.01 | pictilisib -0.057 | crizotinib -0.017 | [1] -0.002 | duvelisib -0.036 | gandotinib -0.03 | tozasertib 0.001 | doramapimod -0.002 | bafetinib -0.016 | [2] 0.009 | nilotinib -0.034 | [3] -0.011 | dasatinib -0.018 | [4] -0.011 | [5] 0.013 | quisinostat -0.023 | tipifarnib -0.007 | [6] 0.016 | [7] -0.002 | [8] -0.012

TLK1 isoform 2 (UniProt Q9UKI8)
inactive: lapatinib -0.047 | pictilisib 0.135 | crizotinib -0.061 | [1] -0.032 | duvelisib -0.048 | tozasertib 0.014 | doramapimod 0.011 | bafetinib -0.014 | [2] 0.022 | nilotinib -0.044 | dasatinib -0.005 | [4] 0.188 | [5] -0.036 | quisinostat -0.23 | tipifarnib 0.023 | [6] 0.133 | [7] 0.035 | [8] -0.021
active: gandotinib 0.456 | [3] 0.414

TCF12 isoform 3 (UniProt Q99081)
inactive: lapatinib -0.047 | pictilisib 0.055 | crizotinib 0.034 | [1] -0.038 | duvelisib 0.025 | gandotinib 0.056 | tozasertib 0.023 | doramapimod -0.011 | bafetinib -0.11 | [2] -0.001 | nilotinib -0.031 | [3] 0.016 | dasatinib 0 | [4] 0.052 | [5] -0.022 | quisinostat 0.02 | tipifarnib -0.022 | [6] -0.011 | [7] -0.032 | [8] -0.043

TUBA3C (UniProt P0DPH7)
UniProt P0DPH7, sequence (P0DPH7 whole entry, looked up): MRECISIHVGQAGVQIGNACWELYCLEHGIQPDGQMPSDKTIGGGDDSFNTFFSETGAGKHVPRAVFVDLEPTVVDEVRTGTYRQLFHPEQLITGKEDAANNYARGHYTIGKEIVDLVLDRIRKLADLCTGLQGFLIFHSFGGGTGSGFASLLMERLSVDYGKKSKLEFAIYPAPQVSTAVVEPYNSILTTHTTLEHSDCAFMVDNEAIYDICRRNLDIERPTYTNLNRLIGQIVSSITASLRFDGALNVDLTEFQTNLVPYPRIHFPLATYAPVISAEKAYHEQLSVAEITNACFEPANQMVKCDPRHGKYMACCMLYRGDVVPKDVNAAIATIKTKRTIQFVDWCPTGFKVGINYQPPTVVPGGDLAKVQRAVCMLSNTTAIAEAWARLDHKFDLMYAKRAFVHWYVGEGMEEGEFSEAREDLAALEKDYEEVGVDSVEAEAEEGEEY
inactive: lapatinib 0.038 | pictilisib -0.003 | crizotinib -0.078 | [1] 0.009 | duvelisib 0.03 | gandotinib 0.072 | tozasertib 0.055 | doramapimod 0.014 | bafetinib 0.012 | [2] 0.023 | nilotinib -0.009 | [3] -0.029 | dasatinib -0.018 | [4] -0.001 | [5] -0.05 | quisinostat -0.098 | tipifarnib -0.025 | [6] 0.05 | [7] 0.022 | [8] 0.005

TMEM164 (UniProt Q5U3C3)
UniProt Q5U3C3, sequence (Q5U3C3 whole entry, looked up): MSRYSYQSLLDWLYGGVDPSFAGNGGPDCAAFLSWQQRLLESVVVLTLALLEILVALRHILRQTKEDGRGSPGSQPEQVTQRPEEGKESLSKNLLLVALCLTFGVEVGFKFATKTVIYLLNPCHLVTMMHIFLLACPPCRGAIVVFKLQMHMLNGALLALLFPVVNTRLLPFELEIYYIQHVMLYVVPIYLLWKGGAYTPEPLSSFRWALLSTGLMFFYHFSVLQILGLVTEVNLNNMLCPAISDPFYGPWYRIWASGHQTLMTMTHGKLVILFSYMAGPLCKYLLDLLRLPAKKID
inactive: lapatinib -0.166 | pictilisib 0.186 | crizotinib -0.03 | duvelisib 0.131 | gandotinib 0.27 | tozasertib -0.091 | doramapimod -0.173 | bafetinib -0.05 | [2] 0.512 | nilotinib 0.06 | [3] -0.009 | dasatinib -0.087 | [4] 0.162 | [5] -0.041 | quisinostat -0.404 | tipifarnib -0.055 | [6] 0.1 | [7] 0.083 | [8] -0.036
active: [1] -0.789

UCHL5 isoform 3 (UniProt Q9Y5K5)
UniProt Q9Y5K5, sequence (Q9Y5K5 whole entry, looked up): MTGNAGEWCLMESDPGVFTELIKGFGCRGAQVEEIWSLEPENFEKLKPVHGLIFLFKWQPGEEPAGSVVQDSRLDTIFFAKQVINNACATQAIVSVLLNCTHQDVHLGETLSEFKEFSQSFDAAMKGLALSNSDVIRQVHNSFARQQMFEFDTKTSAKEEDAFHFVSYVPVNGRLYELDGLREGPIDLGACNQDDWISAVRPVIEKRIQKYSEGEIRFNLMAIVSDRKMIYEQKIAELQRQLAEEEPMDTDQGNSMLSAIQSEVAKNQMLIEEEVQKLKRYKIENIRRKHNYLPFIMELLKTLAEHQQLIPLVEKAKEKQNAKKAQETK
inactive: lapatinib 0.042 | pictilisib -0.029 | crizotinib 0.022 | [1] 0.121 | duvelisib -0.01 | gandotinib -0.044 | tozasertib -0.007 | doramapimod -0.015 | bafetinib -0.019 | [2] -0.02 | nilotinib 0.016 | [3] -0.008 | dasatinib 0.01 | [4] 0.001 | [5] 0.006 | quisinostat -0.01 | tipifarnib -0.005 | [6] 0.013 | [7] -0.031 | [8] 0.003

TCP11L1 (UniProt Q9NUJ3)
UniProt Q9NUJ3, sequence (Q9NUJ3 whole entry, looked up): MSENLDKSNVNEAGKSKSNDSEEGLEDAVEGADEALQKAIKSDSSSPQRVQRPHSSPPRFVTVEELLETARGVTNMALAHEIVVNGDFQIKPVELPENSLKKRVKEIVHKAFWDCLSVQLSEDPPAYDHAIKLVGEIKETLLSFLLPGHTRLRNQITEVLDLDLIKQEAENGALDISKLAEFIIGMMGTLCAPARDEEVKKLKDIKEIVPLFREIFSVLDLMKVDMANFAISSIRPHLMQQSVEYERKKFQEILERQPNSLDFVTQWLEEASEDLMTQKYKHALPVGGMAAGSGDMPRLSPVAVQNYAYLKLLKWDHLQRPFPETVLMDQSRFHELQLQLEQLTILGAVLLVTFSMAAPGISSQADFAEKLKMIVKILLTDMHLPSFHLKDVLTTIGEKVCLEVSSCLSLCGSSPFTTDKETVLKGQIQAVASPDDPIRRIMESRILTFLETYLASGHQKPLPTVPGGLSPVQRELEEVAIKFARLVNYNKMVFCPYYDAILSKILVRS
inactive: lapatinib -0.008 | pictilisib -0.028 | crizotinib -0.022 | [1] -0.204 | duvelisib -0.024 | gandotinib 0.066 | tozasertib -0.069 | doramapimod -0.017 | bafetinib -0.007 | [2] 0.146 | nilotinib 0.062 | [3] -0.114 | dasatinib -0.034 | [4] -0.035 | [5] 0.01 | quisinostat -0.055 | tipifarnib -0.003 | [6] 0.051 | [7] -0.022 | [8] 0.028

TUBB3 (UniProt Q13509)
UniProt Q13509, sequence (Q13509 whole entry, looked up): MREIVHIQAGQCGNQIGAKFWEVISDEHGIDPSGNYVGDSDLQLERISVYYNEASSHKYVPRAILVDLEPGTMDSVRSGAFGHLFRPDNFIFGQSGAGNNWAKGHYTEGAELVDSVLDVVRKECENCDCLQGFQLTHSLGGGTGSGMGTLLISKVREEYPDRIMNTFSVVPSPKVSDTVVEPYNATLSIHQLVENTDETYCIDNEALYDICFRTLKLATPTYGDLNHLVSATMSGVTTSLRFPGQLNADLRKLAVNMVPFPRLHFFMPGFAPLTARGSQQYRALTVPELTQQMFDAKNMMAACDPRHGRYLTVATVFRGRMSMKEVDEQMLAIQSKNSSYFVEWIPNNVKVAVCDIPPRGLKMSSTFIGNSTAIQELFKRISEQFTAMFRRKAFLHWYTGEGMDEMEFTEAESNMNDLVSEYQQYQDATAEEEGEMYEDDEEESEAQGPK
inactive: lapatinib 0.015 | pictilisib 0.032 | crizotinib -0.027 | [1] 0.018 | duvelisib 0.026 | gandotinib 0.02 | tozasertib 0.001 | doramapimod -0.005 | bafetinib 0.021 | [2] 0.001 | nilotinib 0.029 | [3] -0.028 | dasatinib -0.027 | [4] -0.003 | [5] 0.024 | quisinostat -0.004 | tipifarnib -0.013 | [6] 0.039 | [7] 0.006 | [8] 0.006

TMEM263 (UniProt Q8WUH6)
inactive: lapatinib 0.149 | pictilisib 0.015 | crizotinib 0.06 | [1] -0.072 | duvelisib 0.02 | gandotinib 0.178 | tozasertib -0.066 | doramapimod 0.112 | bafetinib -0.028 | [2] 0.208 | nilotinib 0.151 | [3] 0.153 | dasatinib -0.134 | [4] -0.079 | [5] 0.011 | quisinostat 0.021 | [6] 0.063 | [7] -0.021 | [8] -0.154
active: tipifarnib -0.512

TNIK isoform 4 (UniProt Q9UKE5)
UniProt Q9UKE5, sequence (Q9UKE5 whole entry, looked up): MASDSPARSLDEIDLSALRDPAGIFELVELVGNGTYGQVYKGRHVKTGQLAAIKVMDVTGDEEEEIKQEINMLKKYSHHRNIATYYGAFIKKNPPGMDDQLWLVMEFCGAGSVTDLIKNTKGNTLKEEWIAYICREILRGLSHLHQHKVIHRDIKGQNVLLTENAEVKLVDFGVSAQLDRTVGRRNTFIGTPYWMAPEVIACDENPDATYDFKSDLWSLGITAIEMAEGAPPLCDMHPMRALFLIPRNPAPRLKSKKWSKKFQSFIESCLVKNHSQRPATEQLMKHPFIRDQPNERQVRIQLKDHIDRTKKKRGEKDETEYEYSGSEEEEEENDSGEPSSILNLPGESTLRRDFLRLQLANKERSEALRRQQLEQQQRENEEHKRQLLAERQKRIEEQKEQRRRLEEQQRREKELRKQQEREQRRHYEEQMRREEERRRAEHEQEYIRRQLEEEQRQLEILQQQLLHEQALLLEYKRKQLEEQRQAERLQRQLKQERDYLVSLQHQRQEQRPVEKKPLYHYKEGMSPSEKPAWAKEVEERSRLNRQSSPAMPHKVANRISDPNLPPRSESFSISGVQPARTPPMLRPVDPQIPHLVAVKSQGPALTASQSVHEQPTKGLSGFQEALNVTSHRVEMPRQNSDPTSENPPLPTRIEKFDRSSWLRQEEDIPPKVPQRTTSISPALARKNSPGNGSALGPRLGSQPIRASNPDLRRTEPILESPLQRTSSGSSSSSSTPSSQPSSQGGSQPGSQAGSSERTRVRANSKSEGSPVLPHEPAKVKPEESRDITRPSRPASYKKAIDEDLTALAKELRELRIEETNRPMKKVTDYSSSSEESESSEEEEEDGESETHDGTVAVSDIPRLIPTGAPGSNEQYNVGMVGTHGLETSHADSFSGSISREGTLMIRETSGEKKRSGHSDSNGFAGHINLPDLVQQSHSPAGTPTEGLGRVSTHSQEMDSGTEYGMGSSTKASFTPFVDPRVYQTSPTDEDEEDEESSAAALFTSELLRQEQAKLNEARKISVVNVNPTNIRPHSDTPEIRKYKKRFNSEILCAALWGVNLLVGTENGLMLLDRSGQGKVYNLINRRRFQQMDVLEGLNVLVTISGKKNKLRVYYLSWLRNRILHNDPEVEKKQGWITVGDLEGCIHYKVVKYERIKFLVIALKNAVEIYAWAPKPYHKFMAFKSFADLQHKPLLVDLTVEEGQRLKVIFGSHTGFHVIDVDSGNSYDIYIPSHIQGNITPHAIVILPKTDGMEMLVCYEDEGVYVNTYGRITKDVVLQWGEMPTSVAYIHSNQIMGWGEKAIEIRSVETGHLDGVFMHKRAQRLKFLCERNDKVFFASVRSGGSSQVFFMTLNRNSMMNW
active: [6] 0.483
inactive: lapatinib -0.017 | pictilisib 0.012 | crizotinib -0.055 | [1] 0.038 | duvelisib 0.004 | gandotinib 0.153 | tozasertib 0.098 | doramapimod 0.205 | bafetinib -0.007 | [2] -0.04 | nilotinib -0.019 | [3] 0.087 | dasatinib 0.203 | [4] 0.11 | [5] -0.011 | quisinostat -0.198 | tipifarnib -0.022 | [7] 0.08 | [8] -0.021

TTC12 isoform 2 (UniProt Q9H892)
active: [2] 0.445
inactive: lapatinib -0.053 | pictilisib -0.153 | crizotinib -0.068 | [1] -0.416 | duvelisib 0.143 | gandotinib 0.031 | tozasertib 0.092 | doramapimod 0.022 | bafetinib -0.14 | nilotinib -0.128 | [3] -0.073 | dasatinib -0.143 | [4] 0.018 | [5] 0.004 | quisinostat 0.033 | tipifarnib 0.075 | [6] 0.007 | [7] -0.041 | [8] -0.073

TMEM97 (UniProt Q5BJF2)
UniProt Q5BJF2, sequence (Q5BJF2 whole entry, looked up): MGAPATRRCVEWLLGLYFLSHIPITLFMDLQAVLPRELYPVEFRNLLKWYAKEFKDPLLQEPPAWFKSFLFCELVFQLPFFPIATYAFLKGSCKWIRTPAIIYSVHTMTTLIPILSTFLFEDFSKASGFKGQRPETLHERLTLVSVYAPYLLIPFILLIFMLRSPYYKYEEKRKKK
active: [1] -0.277
inactive: lapatinib -0.052 | pictilisib -0.004 | crizotinib 0.113 | duvelisib 0.014 | gandotinib 0.17 | tozasertib -0.013 | doramapimod -0.127 | bafetinib -0.015 | [2] 0.12 | nilotinib 0.098 | [3] 0.053 | dasatinib 0.018 | [4] 0.124 | [5] -0.005 | quisinostat 0.046 | tipifarnib 0.057 | [6] 0.011 | [7] -0.034 | [8] 0.023
